Data: PubChem BioAssay (Tox21)
“And” between values parts separate entries of the source, which are not always exact repeats. Identical values can stand only once. Records with an inconclusive call do not appear. A structure can be active in one record and inactive in another. The source made the active and inactive calls. Unless noted, the call rests on the fitted dose curve.

How the values were obtained:
[1] = Nuclear factor erythroid 2-related factor 2/antioxidant responsive element (Nrf2/ARE) small molecule agonists: qHTS cell viability counter screen in human keratinocytes (AID 1919968; active means well fitted curve in the direction sought with a large enough effect in the repeat runs; an effect the other way counts as inactive or inconclusive; further: nearly all actives have a fitted effect of over 55% in size; further: potency means the concentration at half of the fitted maximal effect)
Summary of the method: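 After a 5 h attachment period, ARE-reporter keratinocytes were dosed with compounds in DMSO and then cultured 23 h at 37 C. Cell viability came from CellTiter-Fluor signal read after a further 1 h.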

[2] = Nuclear factor erythroid 2-related factor 2/antioxidant responsive element (Nrf2/ARE) small molecule agonists: luciferase reporter gene qHTS assay in human keratinocytes (AID 1919969); further: nearly all actives have a fitted effect of over 35% in size; further: potency means the concentration at half of the fitted maximal effect
[3] = target: Gonadotropin-releasing hormone receptor (Homo sapiens) (UniProt P30968); assay: Human gonadotropin-releasing hormone receptor (GnRHR) small molecule agonists, calcium flux assay in GnRHR-HEK293 cells (AID 1920063); further: nearly all actives have a fitted effect of over 35% in size
Summary of the method: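 We seeded human GnRHR-expressing HEK293 cells for 18 hours, loaded them with calcium dye for an hour at 37 C, added test compounds, and recorded fluorescence intensity kinetically for three minutes.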

[4] = target: KiSS-1 receptor (Homo sapiens) (UniProt Q969F8); assay: Human kisspeptin (KISS1R) small molecule agonists, calcium flux assay in KISS1R-HEK293 cells (AID 1920064; active means well fitted curve in the direction sought with a large enough effect in the repeat runs; an effect the other way counts as inactive or inconclusive)
Summary of the method: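 Kinetic calcium assay, 1 s sampling over 3 min at Ex/Em 480/540, in HEK293 cells engineered with human KISS1R; compounds delivered in DMSO after 1 h dye loading.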

[5] = G protein-coupled receptor (GPCR) small molecule agonists, calcium flux assay: HEK293 wild type cell line counter screen (AID 1920065)
Summary of the method: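 Calcium-sensitive dye, loaded 1 h at 37 C into cells cultured 18 h, reports compound-evoked calcium release as fluorescence (Ex/Em 480/540), measured over 3 min. Agonist mode; 15-point titrations, triplicate.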

[6] = p53 small molecule agonists, cell-based qHTS assay with human liver microsomes (AID 1963577);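 further: p53 response element beta-lactamase reporter cells with liver microsomes plus NADPH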
Summary of the method: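 16 h, 37 C exposure of p53RE-bla cells to compounds with human liver microsomes and NADPH (0.5 mg/mL final each); detection via LiveBLAzer mixture, 2 h dark at room temperature.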

[7] = p53 small molecule agonists, cell-based qHTS assay with rat liver microsomes (AID 1963578)
Summary of the method: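 With rat liver microsomes and NADPH present (0.5 mg/mL final each), p53RE-bla cells are treated with compound for 16 h at 37 C. LiveBLAzer detection mixture is then applied for 2 h at room temperature in the dark.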

[8] = p53 small molecule agonists, cell-based qHTS assay with human liver microsomes: qHTS cell viability counter screen (AID 1963579); further: nearly all actives have a fitted effect of over 45% in size
Summary of the method: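 In this multiplexed counter screen, the reporter plates were subsequently treated with CellTiter-Glo so that cell viability, reflected by luminescence, could be recorded for p53RE-bla cells dosed 16 h with compounds under microsomal activation (HLM and NADPH).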

[9] = p53 small molecule agonists, cell-based qHTS assay: qHTS cell viability counter screen (AID 1963581); further: nearly all actives have a fitted effect of over 45% in size
Summary of the method: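 Following 5 h attachment, HCT-116 p53RE-bla cells took up compound for 16 h at 37 C; the reporter was read with B/G FRET substrate (2 h RT), and viability then via CellTiter-Glo ATP luminescence.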

[10] = p53 small molecule agonists, cell-based qHTS assay (AID 1963582; active means well fitted activation curve with a large enough effect in the signal ratio in the repeat runs, not every such curve was filed as active; the % refers to the signal ratio)
Summary of the method: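 In this cell-based concentration-response screen, a p53 response element drives beta-lactamase; cells received DMSO-borne compounds after 5 h culture and were incubated a further 16 h before FRET substrate development.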

[11] = target: 5-hydroxytryptamine receptor 2A (Homo sapiens) (UniProt P28223); assay: 5-hydroxytryptamine receptor 2A (HTR2A) small molecule agonists, cell-based qHTS assay (AID 1963587); further: nearly all actives have a fitted effect of over 30% in size
Summary of the method: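 HTR2A-CHO cells, plated 18 h at 37 C/5% CO2, dye-loaded 1 h at 37 C; compounds in DMSO added by pin tool (agonist mode). Intracellular calcium flux read as kinetic fluorescence on FDSS over 2 min at 1 s intervals.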

[12] = target: Muscarinic acetylcholine receptor M1 (Homo sapiens) (UniProt P11229); assay: Cholinergic receptor muscarinic 1 (CHRM1) small molecule antagonists, cell-based qHTS assay (AID 1963588); further: nearly all actives have a fitted effect of over 40% in size; further: potency means the concentration at half of the fitted maximal effect
Summary of the method: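 CHRM1-CHO calcium-flux assay, antagonist mode. Cells were seeded 18 h, dye-loaded 1 h at 37 C and given compound for 5 min at RT, then acetylcholine was added at 50nM. FDSS fluorescence was read 3 min; 15 concentrations, three runs.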

[13] = target: Muscarinic acetylcholine receptor M1 (Homo sapiens) (UniProt P11229); assay: Cholinergic receptor muscarinic 1 (CHRM1) small molecule agonists, cell-based qHTS assay (AID 1963589); further: nearly all actives have a fitted effect of over 35% in size
Summary of the method: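 Measures agonist-induced intracellular calcium rise. Stable human CHRM1 CHO line, 1 h dye load at 37 C, compounds from DMSO, kinetic fluorescence read.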

[14] = cAMP Responsive Elements (CRE) small molecule agonists, cell-based qHTS assay (AID 1963590); further: potency means the concentration at half of the fitted maximal effect
Summary of the method: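 A CRE-responsive beta-lactamase reporter in HEK 293T cells was used. Treatment ran 3 h at 37 C; detection used LiveBLAzer B/G FRET substrate for 2 h at room temperature.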

[15] = cAMP Responsive Elements (CRE) small molecule antagonists, cell-based qHTS assay (AID 1963591; active means well fitted inhibition curve with a large enough effect in the signal ratio in the repeat runs, not every such curve was filed as active; the % refers to the signal ratio)
Summary of the method: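 HEK293T cells carrying a CRE-driven beta-lactamase reporter receive compound and NKH477 (0.25 uM final) for 3 h. Fluorescence from LiveBLAzer B/G FRET substrate is read after 2 h at room temperature.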

[16] = target: Beta-2 adrenergic receptor (Homo sapiens) (UniProt P07550); assay: Adrenergic beta2 receptor (ADRB2) small molecule antagonists, cell-based qHTS assay (AID 1963592); further: series mostly up to about 92 µM; nearly all actives have a fitted effect of over 50% in size
Summary of the method: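 Cells (CHO, stable ADRB2 overexpression) incubated 18-20hr at 37C; compounds added from DMSO; agonist mix (1nM isoproterenol, 100uM IBMX, 25uM Ro-20-1724) added; 0.5hr RT; d2-cAMP and anti-cAMP-cryptate added; 1hr RT; 665/615 nm read.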

[17] = target: Beta-2 adrenergic receptor (Homo sapiens) (UniProt P07550); assay: Adrenergic beta2 receptor (ADRB2) small molecule agonists, cell-based qHTS assay (AID 1963593);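 further: CHO cells stably overexpressing human ADRB2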
Summary of the method: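 CHO cells stably over-expressing ADRB2 were plated overnight at 37C, then dosed with compounds plus a stimulation mix containing 100uM IBMX and 25uM Ro-20-1724 for 0.5hr at room temperature. cAMP was measured by HTRF competition, 1hr.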

[18] = target: D(2) dopamine receptor (Homo sapiens) (UniProt P14416); assay: Dopamine D2 receptor (DRD2) small molecule agonists, cell-based qHTS assay (AID 1963594); further: nearly all actives have a fitted effect of over 35% in size
Summary of the method: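 HEK293 cells stably expressing DRD2 were cultured 24 h at 37 C, then given Ro20-1724 (0.1 mM final) and compounds for 10 min at room temperature. NKH477 (200nM) was then added for 30 min. cAMP was read by HTRF.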

[19] = target: D(2) dopamine receptor (Homo sapiens) (UniProt P14416); assay: Dopamine D2 receptor (DRD2) small molecule antagonists, cell-based qHTS assay (AID 1963595; active means well fitted inhibition curve with a large enough effect in the signal ratio in the repeat runs, with a control signal flat; the % refers to the signal ratio)
Summary of the method: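 In this cell-based antagonist screen, compounds act for 10 min at room temperature before a 30 min challenge with 12 nM quinpirole and 200 nM NKH477. cAMP is quantified by HTRF competition in DRD2-HEK293 cells containing 0.1 mM Ro20-1724.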

[20] = p53 small molecule agonists, cell-based qHTS assay with rat liver microsomes: qHTS cell viability counter screen (AID 1963580); further: nearly all actives have a fitted effect of over 45% in size
Summary of the method: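 p53RE-bla HCT-116 cells (4,000/well) rested 5 h at 37 C, then given Tox21 compounds in DMSO with rat liver microsomes (0.5 mg/mL final) plus NADPH (0.5 mg/mL final) for 16 h at 37 C. Viability read by CellTiter-Glo luminescence after 30 min at room temperature.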

Measured: Potency

Chain of D(2) dopamine receptor (Homo sapiens) (P14416 whole entry, looked up): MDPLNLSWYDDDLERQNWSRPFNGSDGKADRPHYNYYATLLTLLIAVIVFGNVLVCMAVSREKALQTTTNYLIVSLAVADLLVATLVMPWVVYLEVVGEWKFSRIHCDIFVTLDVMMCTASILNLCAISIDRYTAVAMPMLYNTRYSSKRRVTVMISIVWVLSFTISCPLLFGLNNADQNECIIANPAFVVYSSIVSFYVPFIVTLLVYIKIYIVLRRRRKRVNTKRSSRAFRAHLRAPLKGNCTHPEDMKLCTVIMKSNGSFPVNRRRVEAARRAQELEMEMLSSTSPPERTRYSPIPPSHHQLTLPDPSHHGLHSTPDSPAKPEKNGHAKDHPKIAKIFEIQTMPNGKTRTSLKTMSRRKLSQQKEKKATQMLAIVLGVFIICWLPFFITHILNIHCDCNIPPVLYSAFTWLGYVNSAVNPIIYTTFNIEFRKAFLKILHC
Chain of Muscarinic acetylcholine receptor M1 (Homo sapiens) (P11229 whole entry, looked up): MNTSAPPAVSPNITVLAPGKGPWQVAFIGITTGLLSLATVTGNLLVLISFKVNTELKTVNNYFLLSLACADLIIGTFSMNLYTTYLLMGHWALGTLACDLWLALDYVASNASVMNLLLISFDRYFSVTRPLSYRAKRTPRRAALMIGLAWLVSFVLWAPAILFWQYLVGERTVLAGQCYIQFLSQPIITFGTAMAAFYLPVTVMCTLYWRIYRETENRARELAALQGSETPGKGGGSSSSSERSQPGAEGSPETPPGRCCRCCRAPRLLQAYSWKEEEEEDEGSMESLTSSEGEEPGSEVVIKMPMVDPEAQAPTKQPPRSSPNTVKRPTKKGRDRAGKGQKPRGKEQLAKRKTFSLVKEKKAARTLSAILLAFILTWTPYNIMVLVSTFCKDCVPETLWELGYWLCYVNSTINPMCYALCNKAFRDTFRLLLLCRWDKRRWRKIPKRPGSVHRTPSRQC
Chain of KiSS-1 receptor (Homo sapiens) (Q969F8 whole entry, looked up): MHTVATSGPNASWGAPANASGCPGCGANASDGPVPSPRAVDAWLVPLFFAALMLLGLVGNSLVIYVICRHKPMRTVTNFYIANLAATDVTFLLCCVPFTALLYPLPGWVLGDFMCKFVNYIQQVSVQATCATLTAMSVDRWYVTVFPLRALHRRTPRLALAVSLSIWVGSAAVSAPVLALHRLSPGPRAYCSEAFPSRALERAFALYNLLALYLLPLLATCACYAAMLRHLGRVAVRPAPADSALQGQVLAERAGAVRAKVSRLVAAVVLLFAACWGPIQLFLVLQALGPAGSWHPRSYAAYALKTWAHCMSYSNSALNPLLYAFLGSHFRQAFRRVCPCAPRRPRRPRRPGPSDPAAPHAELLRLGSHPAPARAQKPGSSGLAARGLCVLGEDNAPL
Chain of Beta-2 adrenergic receptor (Homo sapiens) (P07550 whole entry, looked up): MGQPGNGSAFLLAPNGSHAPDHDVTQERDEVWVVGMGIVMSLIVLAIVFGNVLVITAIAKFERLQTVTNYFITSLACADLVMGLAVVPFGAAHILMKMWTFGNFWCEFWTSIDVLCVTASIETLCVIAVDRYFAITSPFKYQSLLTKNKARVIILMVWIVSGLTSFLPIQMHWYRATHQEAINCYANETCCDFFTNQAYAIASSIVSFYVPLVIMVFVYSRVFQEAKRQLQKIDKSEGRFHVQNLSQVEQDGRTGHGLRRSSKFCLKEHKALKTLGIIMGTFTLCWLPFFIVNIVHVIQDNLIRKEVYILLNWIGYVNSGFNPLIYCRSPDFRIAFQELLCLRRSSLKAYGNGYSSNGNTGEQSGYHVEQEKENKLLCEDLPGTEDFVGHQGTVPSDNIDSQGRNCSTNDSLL
Chain of Gonadotropin-releasing hormone receptor (Homo sapiens) (P30968 whole entry, looked up): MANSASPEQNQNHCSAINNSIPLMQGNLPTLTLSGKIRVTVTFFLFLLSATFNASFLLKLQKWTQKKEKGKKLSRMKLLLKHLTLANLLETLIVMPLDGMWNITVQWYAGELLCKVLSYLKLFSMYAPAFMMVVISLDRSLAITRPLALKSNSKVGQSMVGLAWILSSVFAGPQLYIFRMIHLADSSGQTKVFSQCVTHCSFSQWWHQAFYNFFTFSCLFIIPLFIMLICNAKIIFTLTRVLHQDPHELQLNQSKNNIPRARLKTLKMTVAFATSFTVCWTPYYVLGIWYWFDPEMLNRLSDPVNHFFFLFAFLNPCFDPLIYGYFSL
Chain of 5-hydroxytryptamine receptor 2A (Homo sapiens) (P28223 whole entry, looked up): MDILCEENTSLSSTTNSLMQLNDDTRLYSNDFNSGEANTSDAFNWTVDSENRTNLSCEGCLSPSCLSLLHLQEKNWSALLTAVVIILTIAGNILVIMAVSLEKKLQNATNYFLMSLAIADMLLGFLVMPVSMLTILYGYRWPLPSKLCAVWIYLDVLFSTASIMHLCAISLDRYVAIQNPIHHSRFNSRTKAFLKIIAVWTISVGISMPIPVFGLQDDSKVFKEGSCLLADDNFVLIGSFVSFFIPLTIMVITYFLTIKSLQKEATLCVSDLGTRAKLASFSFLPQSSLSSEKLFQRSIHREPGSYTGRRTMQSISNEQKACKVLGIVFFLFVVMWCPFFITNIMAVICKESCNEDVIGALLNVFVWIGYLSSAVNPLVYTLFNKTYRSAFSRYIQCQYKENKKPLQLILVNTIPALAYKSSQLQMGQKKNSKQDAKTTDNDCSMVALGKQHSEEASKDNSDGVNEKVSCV

CCN1CCCC1=O
not listed: [20]
inactive: all other assays above

O=C(O)Cc1ccccc1Nc1c(Cl)cccc1Cl
not listed: [9] | [11] | [12] | [13] | [19]
inactive: all other assays above

Brc1nc2ccccc2s1
not listed: [20]
inactive: all other assays above

Cc1ccccc1Cl
not listed: [9]
inactive: all other assays above

CC1=C(/C=C/C(C)=C/C=C/C(C)=C/CO)C(C)(C)CCC1
active: [2] 69.4 µM and 72.3 µM
not listed: [9] | [10] | [14] | [15]
inactive: all other assays above

CC(C)OB(OC(C)C)OC(C)C
not listed: [9]
inactive: all other assays above

OC1CCCCC1
not listed: [9] | [10] | [12]
inactive: all other assays above

C#C[C@]1(O)CC[C@H]2[C@@H]3CCC4=Cc5oncc5C[C@]4(C)[C@H]3CC[C@@]21C
active: [1] 61.1 µM and 23.7 µM | [14] 29.8 µM
not listed: [9] | [10] | [11] | [12] | [13] | [15] | [17]
inactive: all other assays above

CC(C)(Oc1ccc(C2CC2(Cl)Cl)cc1)C(=O)O (stereo unspecified)
not listed: [9] | [11] | [12] | [13]
inactive: all other assays above

COC(=O)c1ccccc1
not listed: [9] | [13]
inactive: all other assays above

O=C=NCCCCCCN=C=O
inactive and 27 µM (active): [12]
not listed: [15] | [20]
inactive: all other assays above

CSc1ccc(Cl)cc1
not listed: [9] | [10] | [18]
inactive: all other assays above

CCCCCCOCCO
not listed: [9] | [10] | [14] | [15]
inactive: all other assays above

COc1ccc(C(=O)c2ccccc2O)c(O)c1
not listed: [9] | [14] | [17]
inactive: all other assays above

CC1=CC(=O)CC(C)(C)C1
2.5 µM (active) and inactive: [1]
not listed: [10] | [15] | [20]
inactive: all other assays above
